Activity calls are given as the source filed them. The calls were made as follows: active = hit-call score of the fitted dose curve at least 0.9, where 1 is the maximum; inactive = score below 0.9.
Experiments:
[1] = ATG_GRE_CIS: Attagene CIS-FACTORIAL HepG2 Assay for human Glucocorticoid Response Elements (GRE) (AID 2282947); conditions: HepG2 GRE cis-reporter, Attagene multiplex mRNA; actives raise or lower the signal
In short: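 Read-out: fluorescent reporter-transcript fragments separated by capillary electrophoresis after RT-PCR. Transiently transfected HepG2 cells carrying cis-element-driven reporter units were dosed for 24 h; gain or loss of signal fitted against DMSO control.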

[2] = ATG_ISRE_CIS: Attagene CIS-FACTORIAL HepG2 Assay for human Interferon Regulatory Factor 1 (IRF1) binding to an Interferon-Stimulated Response Element (ISRE) (AID 2282948); conditions: HepG2 ISRE cis-reporter (Attagene), mRNA transcription readout; actives raise or lower the signal
In short: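 Endogenous transcription factor activity read as reporter transcript abundance via RT-PCR and capillary electrophoresis. HepG2 cells transiently transfected, 24 h chemical exposure. Gain or loss fitted against DMSO baseline.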

[3] = ATG_M_06_CIS: Attagene CIS-FACTORIAL HepG2 Assay for M06 Transcription Factor (Internal Marker) (AID 2282950); conditions: HepG2 Attagene CIS-FACTORIAL M06 internal marker reporter; actives raise or lower the signal
In short: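 Steps: transfect HepG2 with multiplexed cis-element reporter constructs; dose chemical 24 h; extract RNA with DNase treatment; reverse-transcribe, PCR-amplify, 6-FAM label, HpaI digest; separate fragments by capillary electrophoresis. Activity fitted both directions versus DMSO.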

[4] = molecular target: Hypoxia-inducible factor 1-alpha (Homo sapiens) (UniProt Q16665); assay: ATG_HIF1a_CIS: Attagene CIS-FACTORIAL HepG2 Assay for human Hypoxia Inducible Factor 1 (HIF1A) (AID 2282951); conditions: HepG2 Attagene cis-factorial HIF1a reporter transcription; actives raise or lower the signal
Sequence of Hypoxia-inducible factor 1-alpha (Homo sapiens) (Q16665 whole entry, looked up): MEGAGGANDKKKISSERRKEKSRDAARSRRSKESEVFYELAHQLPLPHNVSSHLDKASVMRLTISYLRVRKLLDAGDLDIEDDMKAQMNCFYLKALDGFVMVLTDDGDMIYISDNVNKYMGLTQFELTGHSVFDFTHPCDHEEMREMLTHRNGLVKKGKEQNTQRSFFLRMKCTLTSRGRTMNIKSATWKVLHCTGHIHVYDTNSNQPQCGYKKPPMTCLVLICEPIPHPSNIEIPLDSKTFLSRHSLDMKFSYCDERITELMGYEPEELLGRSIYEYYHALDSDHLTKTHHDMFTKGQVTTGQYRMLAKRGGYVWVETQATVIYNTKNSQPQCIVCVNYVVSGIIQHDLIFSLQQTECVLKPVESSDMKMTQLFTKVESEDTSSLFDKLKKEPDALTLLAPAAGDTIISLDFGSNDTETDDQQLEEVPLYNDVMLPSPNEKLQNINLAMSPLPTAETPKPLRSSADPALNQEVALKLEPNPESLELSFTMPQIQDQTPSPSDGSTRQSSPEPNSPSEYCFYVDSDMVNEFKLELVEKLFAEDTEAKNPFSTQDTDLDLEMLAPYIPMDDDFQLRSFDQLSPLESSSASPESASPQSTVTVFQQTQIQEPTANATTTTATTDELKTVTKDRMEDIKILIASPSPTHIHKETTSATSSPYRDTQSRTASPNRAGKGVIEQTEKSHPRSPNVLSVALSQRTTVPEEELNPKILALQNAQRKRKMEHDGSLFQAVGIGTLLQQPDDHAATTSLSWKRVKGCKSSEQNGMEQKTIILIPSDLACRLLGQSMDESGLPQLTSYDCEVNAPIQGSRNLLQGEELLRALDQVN
In short: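 Dosed 24 h, transfected HepG2 cells yielded total RNA whose reporter transcripts were RT-PCR-amplified and sized by capillary electrophoresis using fluorescent labelling; DMSO defined baseline, with gain and loss of signal both fitted.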

[5] = molecular target: Hepatocyte nuclear factor 6 (Homo sapiens) (UniProt Q9UBC0); assay: ATG_HNF6_CIS: Attagene CIS-FACTORIAL HepG2 Assay for human Hepatocyte Nuclear Factor 6 (HNF6) (AID 2282952); conditions: HepG2 Attagene cis-factorial HNF6 reporter transcription; actives raise or lower the signal
Sequence of Hepatocyte nuclear factor 6 (Homo sapiens) (Q9UBC0 whole entry, looked up): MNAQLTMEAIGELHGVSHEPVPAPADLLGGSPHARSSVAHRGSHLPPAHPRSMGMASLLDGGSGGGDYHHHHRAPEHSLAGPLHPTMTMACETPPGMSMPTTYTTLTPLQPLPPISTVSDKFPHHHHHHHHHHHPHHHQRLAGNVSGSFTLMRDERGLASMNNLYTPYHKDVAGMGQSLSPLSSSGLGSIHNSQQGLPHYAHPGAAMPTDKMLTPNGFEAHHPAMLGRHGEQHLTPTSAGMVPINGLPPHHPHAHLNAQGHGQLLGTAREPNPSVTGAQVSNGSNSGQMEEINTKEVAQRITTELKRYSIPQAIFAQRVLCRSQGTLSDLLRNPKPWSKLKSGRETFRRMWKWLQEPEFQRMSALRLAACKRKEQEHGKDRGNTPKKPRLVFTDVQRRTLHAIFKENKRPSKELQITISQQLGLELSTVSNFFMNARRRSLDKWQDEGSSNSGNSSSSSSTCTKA
In short: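 Activity values derive from bidirectional fitting against DMSO of reporter mRNA levels, measured by capillary electrophoresis of labelled RT-PCR products from HepG2 cells exposed 24 h.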

[6] = molecular target: Heat shock factor protein 1 (Homo sapiens) (UniProt Q00613); assay: ATG_HSE_CIS: Attagene CIS-FACTORIAL HepG2 Assay for human Heat Shock Transcription Factor 1 (HSE) (AID 2282953); conditions: HepG2 HSE cis-reporter, Attagene RNA transcription; actives raise or lower the signal
Sequence of Heat shock factor protein 1 (Homo sapiens) (Q00613 whole entry, looked up, the tested form may be a part): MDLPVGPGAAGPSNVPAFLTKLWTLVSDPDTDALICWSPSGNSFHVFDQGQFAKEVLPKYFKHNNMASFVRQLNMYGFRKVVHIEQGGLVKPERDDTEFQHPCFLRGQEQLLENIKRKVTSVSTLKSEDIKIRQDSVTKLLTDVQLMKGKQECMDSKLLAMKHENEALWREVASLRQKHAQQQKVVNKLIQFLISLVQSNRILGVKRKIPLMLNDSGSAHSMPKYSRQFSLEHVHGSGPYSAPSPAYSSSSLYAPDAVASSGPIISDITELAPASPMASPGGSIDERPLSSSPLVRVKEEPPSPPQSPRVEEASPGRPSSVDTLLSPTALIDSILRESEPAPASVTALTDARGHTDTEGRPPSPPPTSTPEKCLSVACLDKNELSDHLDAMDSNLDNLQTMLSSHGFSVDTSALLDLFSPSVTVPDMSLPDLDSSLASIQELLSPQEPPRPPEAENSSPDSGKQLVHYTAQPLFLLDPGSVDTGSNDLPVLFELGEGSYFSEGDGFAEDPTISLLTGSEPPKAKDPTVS
In short: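 Cells were transfected with cis-element-driven reporter constructs, dosed for 24 h, then total RNA was reverse-transcribed and reporter cDNA amplified, FAM-labelled and digested with HpaI. Fragments were resolved by capillary electrophoresis; gain or loss was fitted against DMSO.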

[7] = ATG_MRE_CIS: Attagene CIS-FACTORIAL HepG2 Assay for human Metal Responsive Element (MRE) (AID 2282954); conditions: HepG2 MRE cis-reporter transcription, Attagene multiplex; actives raise or lower the signal
In short: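 RT-PCR/capillary electrophoresis readout of reporter mRNA, 24 h post-dosing, in HepG2 cells transfected with multiplexed cis-regulated reporter constructs. Gain or loss of signal fitted bidirectionally against DMSO baseline.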

[8] = ATG_PBREM_CIS: Attagene CIS-FACTORIAL HepG2 Assay for human Phenobarbital-responsive Enhancer Module (PBREM) (AID 2282955); conditions: HepG2 PBREM cis-reporter, Attagene multiplexed transcription; actives raise or lower the signal
In short: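 Transfected liver-derived HepG2 cells exposed 24 h; PBREM reporter transcript quantified via RT-PCR and capillary electrophoresis, with activity in either direction referenced to DMSO.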

[9] = molecular target: Paired box protein Pax-6 (Homo sapiens) (UniProt P26367); assay: ATG_Pax6_CIS: Attagene CIS-FACTORIAL HepG2 Assay for human Paired Box 6 (PAX6) (AID 2282956); conditions: HepG2 CIS-FACTORIAL PAX6 reporter transcription, RNA readout; actives raise or lower the signal
Sequence of Paired box protein Pax-6 (Homo sapiens) (P26367 whole entry, looked up): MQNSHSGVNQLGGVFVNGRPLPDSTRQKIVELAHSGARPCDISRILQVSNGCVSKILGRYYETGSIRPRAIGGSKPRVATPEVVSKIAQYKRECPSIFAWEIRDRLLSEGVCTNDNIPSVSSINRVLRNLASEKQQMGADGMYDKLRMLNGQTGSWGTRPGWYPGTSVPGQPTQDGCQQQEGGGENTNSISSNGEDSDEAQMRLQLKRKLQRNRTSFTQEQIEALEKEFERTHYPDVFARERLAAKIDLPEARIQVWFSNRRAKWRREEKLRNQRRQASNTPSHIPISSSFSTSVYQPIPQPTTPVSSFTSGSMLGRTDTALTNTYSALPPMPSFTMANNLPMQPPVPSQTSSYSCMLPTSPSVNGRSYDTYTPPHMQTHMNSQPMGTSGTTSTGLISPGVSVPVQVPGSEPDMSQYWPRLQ
In short: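 Read-out is reporter transcript level, measured by RT-PCR with fluorescent primer extension and capillary electrophoresis after 24 h dosing of transfected HepG2 cells. Activity in either direction fitted relative to DMSO control.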

[10] = ATG_PXRE_CIS: Attagene CIS-FACTORIAL HepG2 Assay for human Pregnane X Receptor Element (PXRE) (AID 2282957); conditions: HepG2 Attagene CIS-FACTORIAL PXRE reporter, mRNA; actives raise or lower the signal
In short: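 Fluorescent capillary electrophoresis of amplified reporter cDNA gave the signal, collected 24 h after dosing HepG2 cells that held transfected cis-element reporter constructs.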

[11] = ATG_PPRE_CIS: Attagene CIS-FACTORIAL HepG2 Assay for human Peroxisome Proliferator-activated Response Element (PPRE) (AID 2282958); conditions: HepG2 PPRE cis-element reporter, Attagene transcription factor profiling; actives raise or lower the signal
In short: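 Measured endpoint: PPRE-controlled reporter mRNA, detected by RT-PCR and capillary electrophoresis fluorescence, from transiently transfected HepG2 cells 24 h after dosing. Curves fitted in both directions using DMSO baseline.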

[12] = ATG_RORE_CIS: Attagene CIS-FACTORIAL HepG2 Assay for human RAR-related Orphan Receptor Element (RORE) (AID 2282959); conditions: HepG2 Attagene cis-factorial RORE reporter, mRNA; actives raise or lower the signal
In short: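 Transiently transfected HepG2 reporter cells were treated 24 h. Reporter transcripts were detected by RT-PCR and capillary electrophoresis, with bidirectional fitting against DMSO.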

[13] = molecular target: Transcription factor Sp1 (Homo sapiens) (UniProt P08047); assay: ATG_Sp1_CIS: Attagene CIS-FACTORIAL HepG2 Assay for human Specificity Protein 1 (Sp1) (AID 2282961); conditions: HepG2 Sp1 cis-reporter transcription, actives raise or lower the signal
Sequence of Transcription factor Sp1 (Homo sapiens) (P08047 whole entry, looked up, the tested form may be a part): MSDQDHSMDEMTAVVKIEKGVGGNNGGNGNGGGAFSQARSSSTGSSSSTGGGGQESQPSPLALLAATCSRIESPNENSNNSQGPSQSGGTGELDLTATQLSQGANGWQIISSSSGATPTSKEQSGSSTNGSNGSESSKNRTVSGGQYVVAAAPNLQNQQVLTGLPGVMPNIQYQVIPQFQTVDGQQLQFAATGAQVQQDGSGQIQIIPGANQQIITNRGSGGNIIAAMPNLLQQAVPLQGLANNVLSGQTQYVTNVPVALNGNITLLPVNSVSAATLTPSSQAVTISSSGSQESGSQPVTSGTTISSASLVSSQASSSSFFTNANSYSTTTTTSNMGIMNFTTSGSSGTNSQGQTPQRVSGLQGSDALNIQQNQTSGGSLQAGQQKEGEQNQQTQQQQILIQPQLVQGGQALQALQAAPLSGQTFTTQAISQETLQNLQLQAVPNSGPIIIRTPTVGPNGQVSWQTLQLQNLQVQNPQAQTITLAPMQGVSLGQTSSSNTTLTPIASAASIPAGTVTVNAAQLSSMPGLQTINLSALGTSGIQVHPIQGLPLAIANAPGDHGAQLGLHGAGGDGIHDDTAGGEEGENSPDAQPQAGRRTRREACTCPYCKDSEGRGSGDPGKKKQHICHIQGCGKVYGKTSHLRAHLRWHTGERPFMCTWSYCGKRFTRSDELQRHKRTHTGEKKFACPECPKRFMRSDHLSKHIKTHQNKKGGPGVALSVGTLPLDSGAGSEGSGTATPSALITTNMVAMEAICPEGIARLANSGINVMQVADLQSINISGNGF
In short: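 Endpoint reflects endogenous Sp1 transcriptional activity, not an exogenous fusion protein: HepG2 cells with transfected cis-regulated reporters, 24 h dosing, RT-PCR/capillary electrophoresis mRNA read-out, DMSO-normalised bidirectional fit.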

[14] = ATG_SREBP_CIS: Attagene CIS-FACTORIAL HepG2 Assay for human Sterol Regulatory Element Binding (SREBP) (AID 2282962); conditions: HepG2 Attagene cis-factorial SREBP reporter, mRNA; actives raise or lower the signal
In short: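 Endogenous SREBP activity read as cis-element-driven reporter transcript in transiently transfected HepG2, 24 h post-dosing; quantified via RT-PCR plus capillary electrophoresis of fluorescent fragments. Gain or loss of signal fitted relative to DMSO baseline.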

[15] = molecular target: Signal transducer and activator of transcription 3 (Homo sapiens) (UniProt P40763); assay: ATG_STAT3_CIS: Attagene CIS-FACTORIAL HepG2 Assay for human Signal Transducer and Activator of Transcription 3 (STAT3) (AID 2282963); conditions: HepG2, Attagene cis-factorial STAT3 reporter transcription; actives raise or lower the signal
Sequence of Signal transducer and activator of transcription 3 (Homo sapiens) (P40763 whole entry, looked up, the tested form may be a part): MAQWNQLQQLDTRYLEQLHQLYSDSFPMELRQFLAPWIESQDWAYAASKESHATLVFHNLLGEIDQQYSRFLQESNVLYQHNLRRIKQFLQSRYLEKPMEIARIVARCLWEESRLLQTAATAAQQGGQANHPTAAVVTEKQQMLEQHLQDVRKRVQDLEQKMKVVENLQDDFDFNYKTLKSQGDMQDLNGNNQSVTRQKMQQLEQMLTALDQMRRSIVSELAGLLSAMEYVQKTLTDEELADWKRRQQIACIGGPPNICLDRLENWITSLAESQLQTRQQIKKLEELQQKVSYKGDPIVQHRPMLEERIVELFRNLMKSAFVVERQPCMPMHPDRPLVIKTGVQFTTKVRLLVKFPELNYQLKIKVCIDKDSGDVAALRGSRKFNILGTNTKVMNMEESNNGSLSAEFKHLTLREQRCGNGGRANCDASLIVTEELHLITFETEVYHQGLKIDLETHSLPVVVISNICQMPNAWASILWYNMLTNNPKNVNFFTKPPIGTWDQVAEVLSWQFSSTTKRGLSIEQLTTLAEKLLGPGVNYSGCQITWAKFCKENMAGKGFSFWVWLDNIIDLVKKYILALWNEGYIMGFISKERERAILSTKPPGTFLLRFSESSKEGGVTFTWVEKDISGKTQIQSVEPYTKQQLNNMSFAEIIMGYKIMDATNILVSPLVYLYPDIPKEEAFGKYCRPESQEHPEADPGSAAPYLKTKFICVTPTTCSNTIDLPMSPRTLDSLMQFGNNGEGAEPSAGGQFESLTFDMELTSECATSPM
In short: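 Readout: fluorescent reporter mRNA fragments resolved by capillary electrophoresis. Setup: HepG2 transfected with MRTUs reporting endogenous transcription-factor activity, dosed 24 h. Gain or loss of signal fitted bidirectionally against DMSO control.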

[16] = ATG_TCF_b_cat_CIS: Attagene CIS-FACTORIAL HepG2 Assay for human T-Cell-Factor with beta-catenin (TCF/b-cat) (AID 2282965); conditions: HepG2 TCF/beta-catenin cis-reporter transcription, actives raise or lower the signal
In short: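 HepG2, transient MRTU transfection, cis-element-driven reporters (endogenous TFs). 24 h compound exposure. Readout: reporter mRNA by RT-PCR + 6-FAM primer extension, HpaI digest, capillary electrophoresis. Gain/loss fit vs DMSO baseline.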

[17] = ATG_M_32_CIS: Attagene CIS-FACTORIAL HepG2 Assay for M32 Transcription Factor (Internal Marker) (AID 2282949); conditions: HepG2 Attagene cis-factorial M32 reporter, mRNA; actives raise or lower the signal;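 also: background control marker of the multiplexed CIS panel rather than a real target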
In short: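 Using DMSO as baseline, bidirectional curve fits were applied to reporter mRNA signals. These came from transiently transfected HepG2 cells exposed for 24 h, with RNA analysed by RT-PCR, FAM primer extension, HpaI digestion and CE.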

[18] = ATG_TA_CIS: Attagene CIS-FACTORIAL HepG2 Assay for human TA Basal Promoter (AID 2282964); conditions: HepG2 Attagene CIS-factorial TA basal promoter reporter; actives raise or lower the signal
In short: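 Steps: transfect HepG2 with MRTUs; dose 24 h; isolate RNA, DNase-treat, reverse-transcribe; PCR and FAM-label reporter cDNA; digest with HpaI 2h at 37 C; run capillary electrophoresis. Activity fitted both directions against DMSO.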

[19] = ATG_Sox_CIS: Attagene CIS-FACTORIAL HepG2 Assay for human SRY-box transcription factor (SOX) (AID 2282960); conditions: HepG2 Attagene cis-factorial SOX reporter, mRNA; actives raise or lower the signal
In short: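 Gain- or loss-of-signal endpoint, fitted bidirectionally with DMSO as negative control. Based on reporter mRNA from transfected HepG2 cells harvested 24 h post-treatment and quantified via RT-PCR and capillary electrophoresis.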

Measured: AC50

CCC(C)OC(=O)c1ccc(O)cc1 (stereo unspecified)
active: [10] 27.8 µM | [11] 100 µM
not listed: [17] | [18] | [19]
inactive: all other assays above

Nc1ccc(N=Nc2ccccc2)c(N)n1
active: [7] 69.9 µM | [11] 100 µM | [12] 51.6 µM
not listed: [2] | [4] | [13] | [19]
inactive: all other assays above

O=S(=O)(Oc1ccc(Cl)cc1Cl)c1ccccc1
active: [7] 32.8 µM | [8] 7.97 µM | [10] 2.2 µM
not listed: [1] | [16]
inactive: all other assays above

CC(C)=CCC[C@H](C)CCO
not listed: [1] | [8] | [13]
inactive: all other assays above

CCOc1ccc(N)c([N+](=O)[O-])c1
not listed: [1] | [6]
inactive: all other assays above

CC1(C)S[C@@H]2[C@H](NC(=O)COc3ccccc3)C(=O)N2[C@H]1C(=O)O
active: [10] 4.35 µM
not listed: [1] | [4] | [5] | [13]
inactive: all other assays above

From PubChem BioAssay (EPA / NIEHS)
